# Experimental data as given in PubChem BioAssay (NCI).
# This is part of a sample that, as a whole, favours compounds with a hit. Of some 79,000 tested, about 15% had one in any assay. Values without a mark were called inactive. Active and inactive are the calls of the source. Rule as the data show it: active = growth inhibition above about 70%; inactive = the rest.
# How the values were obtained:
# [1] = NCI Yeast Anticancer Drug Screen. Data for the wt1 strain (AID 149);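 also: 0% = growth of vehicle-treated wt1 cultures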; conditions: S. cerevisiae wt1 strain (SPY 50644) growth inhibition, active compounds read high
# In short: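 Yeast wt1 strain exposed to compounds; growth inhibition measured relative to vehicle-treated controls.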
# [2] = NCI Yeast Anticancer Drug Screen. Data for the rad50EPP+ strain (AID 151);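 also: 0% = growth of vehicle-treated control cultures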; conditions: S. cerevisiae rad50 mutant strain, active compounds read high
# In short: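 One strain with a rad50 alteration (rad50EPP+) was compound-treated, its growth then compared to that of vehicle controls.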
# [3] = NCI Yeast Anticancer Drug Screen. Data for the rad50 strain (AID 155);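 also: 0% = growth of vehicle-only cultures of the same strain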; conditions: S. cerevisiae rad50 strain growth inhibition, active compounds read high
# In short: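 Yeast carrying a defined DNA repair defect were exposed to test compounds, and growth was compared with vehicle-treated controls to give percent inhibition.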
# [4] = NCI Yeast Anticancer Drug Screen. Data for the mec2-1 strain (AID 157); conditions: S. cerevisiae mec2-1 strain, active compounds read high
# In short: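 Test agents were screened against the mec2-1 yeast strain, with defined DNA repair or cell cycle alteration. Growth was scored as inhibition against vehicle-only controls.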
# [5] = NCI Yeast Anticancer Drug Screen. Data for the rad14 strain (AID 159);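 also: 0% = growth of vehicle-treated control cultures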; conditions: S. cerevisiae rad14 strain growth inhibition, active compounds read high
# In short: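 Yeast cells carrying a defined DNA-repair defect were exposed to compounds, and growth inhibition was calculated relative to vehicle-treated control cultures.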
# [6] = NCI Yeast Anticancer Drug Screen. Data for the sgs1 mgt1 strain (AID 161);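 also: 0% = growth of cultures given vehicle only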; conditions: S. cerevisiae sgs1 mgt1 strain, active compounds read high
# In short: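 Inhibition of yeast growth, normalised to vehicle-treated controls, is reported for a strain bearing genetic alterations in DNA damage repair.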
# [7] = NCI Yeast Anticancer Drug Screen. Data for the CLN2oe strain (AID 163);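 also: 0% = growth of vehicle-only control cultures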; conditions: S. cerevisiae CLN2oe strain, active compounds read high
# In short: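 Here, growth inhibition in a cell-cycle-altered yeast strain after compound exposure was quantified against vehicle control growth.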
# [8] = NCI Yeast Anticancer Drug Screen. Data for the cln2 rad14 strain (AID 165);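 also: 0% = growth equal to vehicle treated cultures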; conditions: S. cerevisiae cln2 rad14 strain, active compounds read high
# In short: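 Growth of compound-exposed yeast (cln2 rad14 genotype) measured and expressed as inhibition relative to vehicle.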
# [9] = NCI Yeast Anticancer Drug Screen. Data for the bub3 strain (AID 167); conditions: S. cerevisiae bub3 mutant strain, active compounds read high
# In short: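 Compounds were applied to a genetically altered yeast strain carrying a cell-cycle control defect. Growth inhibition was scored against vehicle-treated controls.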
# [10] = NCI Yeast Anticancer Drug Screen. Data for the wt2 strain (AID 169);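 also: 0% = growth of vehicle-treated yeast cultures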; conditions: S. cerevisiae wt2 strain growth inhibition, active compounds read high
# In short: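 Genetically defined yeast strains from a DNA-repair/cell-cycle panel were used. Compound-exposed yeast growth was measured, and the inhibition was calculated relative to vehicle treatment.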
# [11] = NCI Yeast Anticancer Drug Screen. Data for the mlh1 strain (AID 171);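 also: 0% = growth of vehicle-treated control cultures of the same strain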; conditions: S. cerevisiae mlh1 strain growth inhibition, active compounds read high
# In short: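 Here the genetically defined yeast mutant is grown with each compound, and the extent to which its growth falls below that of vehicle-exposed cells is reported.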
# [12] = NCI Yeast Anticancer Drug Screen. Data for the sgs1 strain (AID 173);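 also: 0% = growth of vehicle-only control cultures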; conditions: S. cerevisiae sgs1 mutant, active compounds read high
# In short: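 Relative growth inhibition, referenced to vehicle, was determined in a yeast strain with a defined alteration affecting DNA damage repair or cell cycle control after compound exposure.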
# [13] = NCI Yeast Anticancer Drug Screen. Data for the mlh1 rad18 strain (AID 175); conditions: S. cerevisiae mlh1 rad18 strain growth inhibition, active compounds read high
# In short: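 In this whole-cell yeast screen, a strain with altered DNA damage repair is challenged with compound, and its growth is measured against matched vehicle-treated controls.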
# [14] = NCI Yeast Anticancer Drug Screen. Data for the rad18 strain (AID 177); conditions: S. cerevisiae rad18 mutant growth inhibition, active compounds read high
# In short: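 Screen uses a yeast strain with a defined lesion in DNA damage repair; compound effect is read as loss of growth compared to untreated vehicle cultures.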
# [15] = at 5.0 µM (retest, dose inferred, filed as 0.5)
# [16] = at 50.0 µM (retest, dose inferred, filed as 5.0)
smiles,measurement,setting,value
CCC(C)/C(C)=N/NC(N)=O (stereo not drawn),growth inhibition,[1]; at 1.2 µM,0%
same,growth inhibition,[1]; at 3.7 µM,2%
same,growth inhibition,[1]; at 11.0 µM,3%
same,growth inhibition,[1]; at 33.0 µM,3%
same,growth inhibition,[1]; at 100.0 µM,1%
same,growth inhibition,[2]; at 1.2 µM,-5%
same,growth inhibition,[2]; at 3.7 µM,-1%
same,growth inhibition,[2]; at 11.0 µM,-3%
same,growth inhibition,[2]; at 33.0 µM,-9%
same,growth inhibition,[2]; at 100.0 µM,-14%
same,growth inhibition,[3]; at 1.2 µM,2%
same,growth inhibition,[3]; at 3.7 µM,0%
same,growth inhibition,[3]; [15],-7%
same,growth inhibition,[3]; at 11.0 µM,0%
same,growth inhibition,[3]; at 33.0 µM,0%
same,growth inhibition,[3]; [16],30%
same,growth inhibition,[3]; at 50.0 µM,58.2%
same,growth inhibition,[3]; at 100.0 µM,0%
same,growth inhibition,[4]; at 1.2 µM,-1%
same,growth inhibition,[4]; at 3.7 µM,2%
same,growth inhibition,[4]; [15],-3%
same,growth inhibition,[4]; at 11.0 µM,-1%
same,growth inhibition,[4]; at 33.0 µM,-3%
same,growth inhibition,[4]; [16],-2%
same,growth inhibition,[4]; at 50.0 µM,18.1%
same,growth inhibition,[4]; at 100.0 µM,1%
same,growth inhibition,[5]; at 1.2 µM,-2%
same,growth inhibition,[5]; at 3.7 µM,0%
same,growth inhibition,[5]; at 11.0 µM,1%
same,growth inhibition,[5]; at 33.0 µM,0%
same,growth inhibition,[5]; at 100.0 µM,0%
same,growth inhibition,[6]; [15],5%
same,growth inhibition,[6]; [16],48%
same,growth inhibition,[6]; at 50.0 µM,36.9%
same,growth inhibition,[7]; at 1.2 µM,-7%
same,growth inhibition,[7]; at 3.7 µM,0%
same,growth inhibition,[7]; at 11.0 µM,0%
same,growth inhibition,[7]; at 33.0 µM,-6%
same,growth inhibition,[7]; at 100.0 µM,-5%
same,growth inhibition,[8]; [15],5%
same,growth inhibition,[8]; [16],12%
same,growth inhibition,[8]; at 50.0 µM,22.5%
same,growth inhibition,[9]; at 1.2 µM,-2%
same,growth inhibition,[9]; at 3.7 µM,-2%
same,growth inhibition,[9]; [15],8%
same,growth inhibition,[9]; at 11.0 µM,0%
same,growth inhibition,[9]; at 33.0 µM,-3%
same,growth inhibition,[9]; [16],43%
same,growth inhibition,[9]; at 50.0 µM,25%
same,growth inhibition,[9]; at 100.0 µM,-10%
same,growth inhibition,[10]; at 1.2 µM,1%
same,growth inhibition,[10]; at 3.7 µM,2%
same,growth inhibition,[10]; at 11.0 µM,3%
same,growth inhibition,[10]; at 33.0 µM,4%
same,growth inhibition,[10]; at 100.0 µM,2%
same,growth inhibition,[11]; at 1.2 µM,1%
same,growth inhibition,[11]; at 3.7 µM,1%
same,growth inhibition,[11]; at 11.0 µM,2%
same,growth inhibition,[11]; at 33.0 µM,1%
same,growth inhibition,[11]; at 100.0 µM,0%
same,growth inhibition,[12]; at 1.2 µM,0%
same,growth inhibition,[12]; at 3.7 µM,4%
same,growth inhibition,[12]; at 11.0 µM,3%
same,growth inhibition,[12]; at 33.0 µM,3%
same,growth inhibition,[12]; at 100.0 µM,2%
same,growth inhibition,[13]; [15],1%
same,growth inhibition,[13]; [16],76% (active)
same,growth inhibition,[13]; at 50.0 µM,68%
same,growth inhibition,[14]; at 1.2 µM,1%
same,growth inhibition,[14]; at 3.7 µM,0%
same,growth inhibition,[14]; at 11.0 µM,-7%
same,growth inhibition,[14]; at 33.0 µM,3%
same,growth inhibition,[14]; at 100.0 µM,5%
